Data published in the supplement of paper PMC13380429.

Tested on: Vero E6 infected with SARS-CoV-2
Test: inhibition of SARS-CoV-2 cytopathic effect; higher = more antiviral protection, active = above 15
Conditions: 48 h

Measured: inhibition of SARS-CoV-2 cytopathic effect

CN(C)c1ccc(/C=C2\C(=O)Nc3ccccc32)cc1
inactive: 1 nM 2.81% | 8.33 nM -0.37% | 100 nM 1.44% | 833.33 nM 2.25% | 10000 nM 0.95%

COc1cc(C#N)ccc1S(=O)(=O)Nc1ccc2c(c1)cc(C)c(=O)n2C
inactive: 1 nM -2.94% | 8.33 nM 1.53% | 100 nM 0.3% | 833.33 nM -4.02% | 10000 nM -0.1%

COc1ccc(-c2cc(=O)c3c(O)cc(O[C@@H]4O[C@H](CO[C@@H]5O[C@@H](C)[C@H](O)[C@@H](O)[C@H]5O)[C@@H](O)[C@H](O)[C@H]4O)cc3o2)cc1O [diosmin]
inactive: 1 nM 3.94% | 8.33 nM -0.11% | 100 nM -2.26% | 833.33 nM 4.64% | 10000 nM -2.85%

Cc1cc(CCC[C@H](CC(=O)NO)C(=O)N[C@H](C(=O)N[C@H](C)c2ccccc2)C(C)(C)C)ccc1-c1ccccc1
inactive: 1 nM -1.73% | 8.33 nM -2.08% | 100 nM -3.51% | 833.33 nM -2.76% | 10000 nM -13%

C(=C\c1ccccc1)/CN1CCN(CCOC(c2ccccc2)c2ccccc2)CC1
inactive: 1 nM -2.82% | 8.33 nM 0.59% | 100 nM -0.97% | 833.33 nM 0.92% | 10000 nM 4.63%

NCCNCCNCCN [trientine]
inactive: 1 nM -0.43% | 8.33 nM 2.23% | 100 nM 1.04% | 833.33 nM 2.74% | 10000 nM -1.84%

CO[C@@]1(NC(=O)CSCC#N)C(=O)N2C(C(=O)O)=C(CSc3nnnn3C)CS[C@@H]21 [cefmetazole]
inactive: 1 nM 1.84% | 8.33 nM 1.39% | 100 nM 1.15% | 833.33 nM 2.93% | 10000 nM 2.49%

Oc1nc(-c2ccc(C(F)(F)F)cc2)nc2c1CSCC2
inactive: 1 nM 4.88% | 8.33 nM 2.98% | 100 nM 3.97% | 833.33 nM 2.58% | 10000 nM 0.15%

c1ccc2c(c1)CCC[C@H]2Nc1nc2ccccc2[nH]1
inactive: 1 nM 2.74% | 8.33 nM 2.66% | 100 nM 1.8% | 833.33 nM -1.92% | 10000 nM -0.48%

CNNCc1ccc(C(=O)NC(C)C)cc1 [procarbazine]
inactive: 1 nM -1.55% | 8.33 nM 4.48% | 100 nM -0.09% | 833.33 nM 2.14% | 10000 nM 0.27%

CN(C)CCCC1(c2ccc(F)cc2)OCc2cc(C#N)ccc21 (stereo not given) [citalopram]
inactive: 1 nM -0.29% | 8.33 nM 2.58% | 100 nM 1.49% | 833.33 nM -0.995% | 10000 nM -4.99%

OC(CCN1CCCCC1)(c1ccccc1)c1ccccc1 [pridinol]
inactive: 1 nM 3.98% | 8.33 nM 4.59% | 100 nM -0.32% | 833.33 nM -9.56% | 10000 nM 0.53%

O=C(Oc1ccc(Br)cc1)N1CCN2CCC1CC2
inactive: 1 nM 1.3% | 8.33 nM 1.31% | 100 nM 4.76% | 833.33 nM 1.51% | 10000 nM 0.59%

C[C@@H]1CC[C@H]2[C@@H](C)C(=O)O[C@@H]3O[C@@]4(C)CC[C@@H]1[C@]32OO4 [artemisinin]
inactive: 1 nM 0.52% | 8.33 nM 0.05% | 100 nM 3.13% | 833.33 nM 3.83% | 10000 nM 1.16%

COc1ccc2c(c1)C=C1Cn3c-2c(C2CCCCC2)c2ccc(cc23)C(=O)NS(=O)(=O)N(C)CCOCCN(C)C1=O
inactive: 1 nM 3.67% | 8.33 nM 0.37% | 100 nM 0.59% | 833.33 nM 2.72% | 10000 nM 8.22%

O=C(CCCN1CCC2(CC1)C(=O)N(Cc1cccc(F)c1)CN2c1ccccc1)c1ccc(F)cc1 [3'-fluorobenzylspiperone]
inactive: 1 nM 1.1% | 8.33 nM 1.76% | 100 nM 1.3% | 833.33 nM 4.46%
active: 10000 nM 71.7%

CN(C)CCOC(c1ccccc1)c1ccccc1.Cn1c(=O)c2[nH]c(Cl)nc2n(C)c1=O [dimenhydrinate]
inactive: 1 nM 1.11% | 8.33 nM -2% | 100 nM 0.95% | 833.33 nM 0.58% | 10000 nM 0.68%

OCc1ccccc1O[C@@H]1O[C@H](CO)[C@@H](O)[C@H](O)[C@H]1O [salicin]
inactive: 1 nM 0.33% | 8.33 nM 2.34% | 100 nM 1.75% | 833.33 nM 2.27% | 10000 nM 5.91%
